PubChem BioAssay AID588855 (National Center for Advancing Translational Sciences (NCATS), 2011)
In all, about 410,000 compounds went through this assay and about 5,000 (1.2%) were called active. Another 13% or so got no clear call; they are omitted. Calls come from the whole dose curve; as a rule, active = well fitted inhibition curve with a large enough effect; inconclusive = small, poorly fitted or top-dose-only effect; inactive = no such curve, though single readings can be large or run the other way. The sample as a whole holds a higher share of actives than the screen did.

assay: qHTS for Inhibitors of TGF-b; details: HepG2 CAGA-GFP TGF-b/SMAD3 reporter, GFP fluorescence, 18 h, TGF-beta stimulated, 500 pg/mL final; series mostly up to 46.1 µM; note: nearly all actives have a fitted effect of over 65% in size
How it was run: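 HEPG2 CAGA-GFP reporter cells (1000/well, DMEM with 1% FBS) received compounds, then recombinant TGF-beta at 500 pg/mL final for 18 hours at 37 degrees C. Per-cell GFP summed per well was normalised to unstimulated and stimulated DMSO controls before curve fitting.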
Potency is the fitted concentration of half-maximal effect.

Potency, inactive:
CC(C)C(=O)NC(NC(=S)NC1CCS(=O)(=O)C1)C(Cl)(Cl)Cl (stereo not drawn)
CN(C)C(=O)c1nc2ccc(Cl)cn2c1CNCc1cccc(OC(F)(F)F)c1
CCOc1ccc2nc(C(=O)N3CCCC(C)C3)sc2c1 (stereo not drawn)
Nc1ncnc2nnsc12
CCCNC(=O)C1CCN(c2nc3ccc(C)cc3[nH]2)CC1
Cc1noc(C)c1S(=O)(=O)Nc1cc(C(F)(F)F)ccc1N1CCOCC1
COc1ccc(CNS(=O)(=O)c2ccc(-c3cnc(C4CC4)o3)cc2)cc1
CCCCc1nn2c(=O)cc(COC(=O)c3cccc(NC(=O)COc4ccccc4)c3)nc2s1
Cc1ccc2sc(N(Cc3cccnc3)C(=O)C3COc4ccccc4O3)nc2c1C (stereo not drawn)
O=C(Cn1ncc2c3ccccc3n(Cc3ccccc3)c2c1=O)NC1CCCCCC1
Cc1ccc(NC(=O)CSc2nc3c([nH]c4ccccc43)c(=O)n2-c2ccccc2)c(C)c1
COc1ccc(N/C=C(\C2OC(=O)c3ccccc32)[N+](=O)[O-])cc1 (stereo not drawn)
COc1ccccc1NC(=O)CSc1oc(-c2ccco2)nc1S(=O)(=O)c1ccc(Br)cc1
CCOC(=O)c1cc(-c2ccccc2)n(-c2cccc(C(=O)Nc3cc(OC)cc(OC)c3)c2)c1C
O=c1cc(CN2CCCCCCC2)c2c(ccc3ccccc32)o1
CCOc1ccc(N(CC)C(=O)c2noc3c2COc2ccc(C)cc2-3)cc1
COc1ccccc1NC(=O)c1cc(Cl)nnc1Cl
COc1ccc(NC(=O)CSc2nccn2C2CCCC2)cc1OC
COc1ccc(CN2CCC(=O)c3ccccc3S2(=O)=O)cc1
CN(C)c1ccc(/C=N\Nc2ccc([N+](=O)[O-])cc2[N+](=O)[O-])cc1Cl
CCN1CCc2nc3sc(C(=O)Nc4ccccc4OC(F)(F)F)c(N)c3cc2C1
CCCCNC(=O)c1ccc2c(c1)NC(=O)C(C(C)C)N2 (stereo not drawn)
Cc1nn(-c2ccc(F)cc2)c(-n2cccc2)c1C(=O)N1CCN(c2ccccc2)CC1
Cc1cccc(N(C)C(=O)CS(=O)(=O)c2cccc3nsnc23)c1
O=C(Nc1nnc(S(=O)(=O)N2CCOCC2)s1)c1cccc(Br)c1
NC(=O)CSc1oc(-c2cccs2)nc1S(=O)(=O)c1ccccc1
O=C(Nc1ncccc1O)c1ccc(C(=O)c2ccccc2)cc1
Oc1c(C(c2ccccc2Cl)N2CCOCC2)sc2nc(-c3ccco3)nn12 (stereo not drawn)
CCOc1ccc(NC(=O)CC2C(=O)N(c3cccc(OC)c3)C(=O)N2C2CCCCC2)cc1 (stereo not drawn)
COc1ccc(C(=O)COC(=O)CCCC(=O)Nc2cc(C(F)(F)F)ccc2Cl)cc1
CCOc1ccc(CC(=O)NC2CCN(Cc3ccccc3)CC2)cc1
Cc1c(C)n(Cc2ccc(Cl)cc2)c2ccc(C(=O)N3CCN(c4ccccc4F)CC3)cc12
Cc1ccc(-n2ncc(C(=O)NC3CC3)c2C2CCN(C(=O)OC(C)(C)C)CC2)c(C)c1
COc1ccc(CCNC(=O)c2ccc(CSCc3ccc(C)cc3)o2)cc1OC
CC(C)CCNC(=O)CSc1nc2ccccc2nc1Cc1ccc(Cl)cc1
Cc1nc2ccccn2c(=O)c1NC(=O)c1c(F)cccc1F
CCn1cc2nc(SCc3ccccc3Cl)n(CCc3ccccc3)c(=O)c2n1
CN(c1ccccc1)S(=O)(=O)c1cc(C(=O)N2CCN(c3ncccn3)CC2)ccc1Cl
COc1ccc(OC)c(CCNC(=O)CCCn2c(=O)c3cccn3c3cccnc32)c1
COC(=O)c1c(C)oc2ccc(N(C(=O)Oc3ccccc3)S(=O)(=O)c3ccccc3)cc12
CN1CCN(C2(CNC(=O)COc3ccc(C(C)(C)C)cc3)CCCCC2)CC1
CC(C)CNc1ncnc2c1nnn2C
COc1ccc(Cn2c(C(=O)O)c(CNCc3cccc(OC)c3)c3ccc(C)cc32)cc1
CCCN(CCC)CCNC(=O)c1cc2c(C)nc3ccccc3c2o1
COc1cccc(CNC(=O)c2cc(=O)[nH]c3ccc(S(=O)(=O)N4CCCCC4)cc23)c1
COC(=O)c1ccc(OCC(=O)NC(C)(C)C)cc1
CCOc1ccc(N(CC)C(=O)C2CCN(S(=O)(=O)c3cccc4nonc34)CC2)cc1
CCOC(=O)CNC(=O)c1cc2c(=O)n3cccc(C)c3nc2s1
COC(=O)c1cnn(-c2ccc(C(=O)Nc3ccc(OC(F)(F)F)cc3)cc2)c1N
Cc1ccc(NC(=O)C(=O)NCC(c2cccnc2)N2CCOCC2)cc1 (stereo not drawn)
Cc1ccc(C)c(N2CCN(C(=O)CCc3c(C)nc4c(c3C)c(=O)n(C)c(=O)n4C)CC2)c1
COc1ccc(CCNC(=O)C(=O)NCC(c2ccco2)S(=O)(=O)c2cccs2)cc1OC (stereo not drawn)

Potency, active:
C/C(=N\Nc1ccc(Cl)nn1)c1ccccc1O 1.26 µM
CN(C)CCNC(=O)c1ccc(-c2cn3c(-c4ccc(Oc5ccccc5)cc4)cnc3cn2)cc1 11.2 µM
Cc1nc(-c2ccccc2)sc1C(=O)/C=C/c1ccccc1 10 µM
Cc1c(Cl)cccc1NC(=O)C1CCCN(C(=O)c2cnn(-c3ccccc3)c2-n2cccc2)C1 (stereo not drawn) 12.6 µM
C[C@@H](NC(=O)OC(C)(C)C)c1nnc(S(=O)(=O)Cc2ccccc2)o1 14.1 µM
Cc1cccc(NC(=O)c2ccc([N+](=O)[O-])o2)c1 11.2 µM
Oc1c(C(c2ccccn2)N2CCOCC2)ccc2cccnc12 (stereo not drawn) 3.98 µM
O=C1/C(=C/c2cccs2)SC(=S)N1C1CCS(=O)(=O)C1 (stereo not drawn) 15.8 µM
O=C(/C(=C/c1cccc(Cl)c1)c1nc2ccccc2[nH]1)c1ccccc1 3.16 µM
O=C(Nc1ccccc1Cl)/C(Cl)=C(\Cl)S(=O)c1ccccc1 (stereo not drawn) 2.24 µM
CCCCCCCCNS(=O)(=O)CCNC1CCCCC1 17.8 µM
